This passage reports growth results from PubChem BioAssay (NCI).

Each structure is given as a SMILES string. “And” between values parts separate entries of the source, which are not always exact repeats. Equal values may be shown once. This is part of a sample that, as a whole, favours compounds with a hit. Of some 83,000 tested, about 20% had one in any assay.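 Percent growth is the endpoint: 0 to 100 indicates growth inhibition (40 means 60% inhibition), 0 means no net growth, and negative values indicate cell death.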 The source made the active and inactive calls. How the source made its calls: active means growth percent below 10; inactive means the rest.

Holding throughout (assay): NCI-60 one-dose screen, 48 h (100 = growth as untreated, 0 = no growth, -100 = all killed)
The subject of test [1] is HT29 colon.
For test [2], the system named is SNB-75 CNS. As to conditions: 10 µM unless noted.
The test system of test [3] is SNB-19 CNS.
Test [4] concerns U251 CNS.
Test [5] concerns PC-3 prostate.
The test system of test [6] is SK-MEL-5 melanoma.
For test [7], the system named is UACC-62 melanoma.
Test [8] relates to LOX IMVI melanoma.
In test [9] the test system is SK-MEL-2 melanoma.
In test [10] the test system is EKVX NSCLC.
Test [11] relates to SN12C renal.
Test [12] relates to UO-31 renal.
The test system of test [13] is ACHN renal.
Test [14] deals with A498 renal.
Test [15] relates to HL-60(TB) leukemia.
Test [16] has as its system CCRF-CEM leukemia.
The test system of test [17] is MOLT-4 leukemia.
Test [18] has as its system RPMI-8226 leukemia.
The subject of test [19] is SK-MEL-28 melanoma.
Test [20] has as its system OVCAR-8 ovarian.

With `CC[C@](O)(C(=O)O)c1cc2n(c(=O)c1CO)Cc1cc3ccccc3nc1-2`, the growth in [1] (10 µM unless noted) is -31.3% (active); in test [2] it was -33.5% (active); in test [3] (10 µM unless noted), 1.96% (active); in [4] (10 µM unless noted), 1.58% (active); in [5] (10 µM unless noted), -8.14% (active); in [6] (10 µM unless noted), -94.2% (active). The growth in test [7] (10 µM) was -68.6% (active); in test [8] (10 µM unless noted), -40.9% (active); in test [9] (10 µM unless noted), -20.9% (active); in test [10] (10 µM unless noted), 10.2% (inactive); in [11] (10 µM unless noted), 17% (inactive); in test [12] (10 µM unless noted), -61% (active). The growth in [13] (10 µM unless noted) was -57.1% (active); in [14] (10 µM unless noted) it was -76.5% (active); in test [15] (10 µM unless noted) it was -44.6% (active); in test [16] (10 µM unless noted) it was -24.5% (active); in test [17] (10 µM unless noted), -38.3% (active); in [18] (10 µM unless noted) it was -36% (active).

In the case of `S=C(SSC(=S)N1CCCCC1)N1CCCCC1`, the growth in [1] (10 µM) was 104% (inactive); in test [1] (100 µM) it was -61.4% (active); in [2] it was 50.5% [100 µM] (inactive); in test [3] (10 µM) it was 92.8% (inactive); in [3] (100 µM) it was 56.5% (inactive); in [4] (10 µM), 88% (inactive). Also, the growth is -43.7% (active) in [4] (100 µM); 83.6% (inactive) in test [5] (10 µM); 18% (inactive) in test [5] (100 µM); 93.9% (inactive) in test [6] (10 µM); -18% (active) in test [6] (100 µM); 96.7% (inactive) in [7] (10 µM). The growth is 2.29% (active) in test [7] (100 µM); 87.1% (inactive) in test [8] (10 µM); -45.9% (active) in test [8] (100 µM); 105% (inactive) in test [19] (10 µM); -41.6% (active) in test [19] (100 µM); 102% (inactive) in test [9] (10 µM). The growth in test [9] (100 µM) was 2.78% (active); in test [10] (10 µM), 104% (inactive); in [10] (100 µM) it was -23.3% (active); in [11] (10 µM) it was 96.1% (inactive); in [11] (100 µM), -42.3% (active); in [12] (10 µM), 102% (inactive). In addition, the growth is -12.3% (active) in [12] (100 µM); 106% (inactive) in test [13] (10 µM); -51% (active) in test [13] (100 µM); 105% (inactive) in [14] (10 µM); 72.4% (inactive) in test [14] (100 µM); 86.4% (inactive) in test [15] (10 µM). Moreover, the growth was 14.7% (inactive) in test [15] (100 µM); 91.1% (inactive) in test [16] (10 µM); -38.1% (active) in [16] (100 µM); 85% (inactive) in test [17] (10 µM); 0.424% (active) in [17] (100 µM); 105% (inactive) in test [18] (10 µM). The growth was -44.7% (active) in test [18] (100 µM), 92.4% (inactive) in test [20] (10 µM) and -43.4% (active) in [20] (100 µM).

With `CC1=C(CO)C2=C(C)C3(CC3)[C@@](C)(O)C(=O)C2=C1`, the growth was -17.8% (active) in test [1] (10 µM unless noted); -83.8% (active) in test [2]; 11.3% (inactive) in test [3] (10 µM unless noted); 2.57% (active) in test [4] (10 µM unless noted); -18.8% (active) in test [5] (10 µM unless noted); -84.1% (active) in test [6] (10 µM unless noted). The growth in test [7] (10 µM) was -81.5% (active); in [8] (10 µM unless noted), 22.8% (inactive); in [9] (10 µM unless noted), -46.8% (active); in test [10] (10 µM unless noted), 0.643% (active); in [11] (10 µM unless noted), 20.5% (inactive); in [12] (10 µM unless noted), -40.5% (active). Besides, the growth is -16.4% (active) in test [13] (10 µM unless noted); -66.5% (active) in test [14] (10 µM unless noted); -32.9% (active) in [15] (10 µM unless noted); 28.6% (inactive) in test [16] (10 µM unless noted); 16% (inactive) in test [17] (10 µM unless noted); 80.2% (inactive) in test [18] (10 µM unless noted).

Take `C[C@]12CC[C@H](O)CC1=CC[C@@H]1[C@@H]2CC[C@]2(C)C(=O)CC[C@@H]12`: the growth in test [1] (10 µM unless noted) was 81.5% (inactive); in [2], 71.6% (inactive); in test [3] (10 µM unless noted) it was 95% (inactive); in test [4] (10 µM unless noted), 101% (inactive); in test [5] (10 µM unless noted), 79.2% (inactive); in test [6] (10 µM unless noted), 92.9% (inactive). Moreover, the growth in test [7] (10 µM) is 92.9% (inactive); in test [8] (10 µM unless noted), 102% (inactive); in [9] (10 µM unless noted), 95.3% (inactive); in test [10] (10 µM unless noted) it was 85.7% (inactive); in [11] (10 µM unless noted), 106% (inactive); in [12] (10 µM unless noted) it was 80.6% (inactive). Further, the growth was 108% (inactive) in test [13] (10 µM unless noted); 92% (inactive) in test [14] (10 µM unless noted); 85% (inactive) in test [15] (10 µM unless noted); 76.3% (inactive) in test [16] (10 µM unless noted); 89% (inactive) in test [17] (10 µM unless noted); 80.4% (inactive) in test [18] (10 µM unless noted).

For the compound `COc1ccccc1/C=C(/C)[N+](=O)[O-]`, the growth is 54.7% (inactive) and 88.8% (inactive) in [1] (10 µM unless noted); 68.3% (inactive) and 85% (inactive) in test [2]; 73.9% (inactive) and 107% (inactive) in test [3] (10 µM unless noted); 83% (inactive) and 98.7% (inactive) in [4] (10 µM unless noted); 90.3% (inactive) and 84.7% (inactive) in [5] (10 µM unless noted); 80.3% (inactive) and 102% (inactive) in test [6] (10 µM unless noted). The growth in [7] (10 µM) is 58.1% (inactive) and 103% (inactive); in test [8] (10 µM unless noted) it was 22.2% (inactive) and 92.2% (inactive); in test [19] (10 µM) it was 83.3% (inactive) and 116% (inactive); in [9] (10 µM unless noted) it was 94.8% (inactive) and 85.9% (inactive); in test [10] (10 µM unless noted), 90.8% (inactive) and 98.4% (inactive); in test [11] (10 µM unless noted), 32.9% (inactive) and 99.3% (inactive). For the same compound, the growth in test [12] (10 µM unless noted) was 78.7% (inactive) and 83.1% (inactive); in [13] (10 µM unless noted), 71.1% (inactive) and 107% (inactive); in test [14] (10 µM unless noted), 99.1% (inactive) and 118% (inactive); in [15] (10 µM unless noted), 30.7% (inactive) and 92.7% (inactive); in [16] (10 µM unless noted) it was 8.42% (active) and 99.5% (inactive); in [17] (10 µM unless noted), 13.9% (inactive) and 102% (inactive). Moreover, the growth was 0.614% (active) and 118% (inactive) in test [18] (10 µM unless noted); 85.6% (inactive) and 103% (inactive) in test [20] (10 µM).

On to `Cc1c(N)nc([C@H](CC(N)=O)NC[C@H](N)C(N)=O)nc1C(=O)N[C@H](C(=O)N[C@H](C)[C@@H](O)[C@H](C)C(=O)N[C@H](C(=O)NCCc1nc(-c2nc(C(=O)NCCC[S+](C)C)cs2)cs1)[C@@H](C)O)C(OC1OC(CO)C(O)C(O)C1OC1OC(CO)C(O)C(OC(N)=O)C1O)c1cnc[nH]1` (stereo not given in full), for which the growth in test [1] (10 µM unless noted) was 77.9% [2.5 µM] (inactive); in test [2], 40.6% [2.5 µM] (inactive); in test [3] (10 µM unless noted), 74.2% [2.5 µM] (inactive); in [4] (10 µM unless noted) it was 58.4% [2.5 µM] (inactive); in test [5] (10 µM unless noted), 60.5% [2.5 µM] (inactive); in test [6] (10 µM unless noted) it was 34.1% [2.5 µM] (inactive). In addition, the growth is 43.8% (inactive) in [7] (2.5 µM); -42.5% (active) and -100% (active) in test [7] (25 µM); 14.3% [2.5 µM] (inactive) in test [8] (10 µM unless noted); 125% [2.5 µM] (inactive) in test [9] (10 µM unless noted); 103% [2.5 µM] (inactive) in test [10] (10 µM unless noted); 52.2% [2.5 µM] (inactive) in [11] (10 µM unless noted). In addition, the growth in test [12] (10 µM unless noted) is 39.9% [2.5 µM] (inactive); in [13] (10 µM unless noted), -6.04% [2.5 µM] (active); in test [14] (10 µM unless noted), 84.1% [2.5 µM] (inactive); in test [15] (10 µM unless noted), 81.8% [2.5 µM] (inactive); in test [16] (10 µM unless noted), 51.6% [2.5 µM] (inactive); in test [17] (10 µM unless noted), 67.1% [2.5 µM] (inactive). In addition, the growth in test [18] (10 µM unless noted) is 76.4% [2.5 µM] (inactive).

`Cc1ccc(C(=O)OC(C(=O)O)C(OC(=O)c2ccc(C)cc2)C(=O)O)cc1` (stereo not given) (tested in a mixture with another compound): the growth in [1] (10 µM unless noted) is 23% (inactive); in test [2], 55% (inactive); in [4] (10 µM unless noted), 54.3% (inactive); in [5] (10 µM unless noted), 29.4% (inactive); in test [6] (10 µM unless noted) it was 14.7% (inactive); in test [7] (10 µM), 45% (inactive). Also, the growth in [8] (10 µM unless noted) is 56.2% (inactive); in test [19] (10 µM), 57.7% (inactive); in test [9] (10 µM unless noted), 77.1% (inactive); in test [10] (10 µM unless noted), 32.7% (inactive); in test [11] (10 µM unless noted) it was 38.5% (inactive); in test [13] (10 µM unless noted), 66% (inactive). For the same compound, the growth in test [14] (10 µM unless noted) is 77.7% (inactive); in [15] (10 µM unless noted), 23.5% (inactive); in test [16] (10 µM unless noted), 23% (inactive); in [17] (10 µM unless noted) it was 35.9% (inactive); in [18] (10 µM unless noted) it was -3.01% (active); in test [20] (10 µM), 61.4% (inactive).
